# Laboratory results from the supplement of paper PMC8728848.
# The full list was thinned out, with the strongest signals kept by preference.
# Legend:
# Assay in all cases: glycan array binding signal (z-score within array); higher = stronger binding
# Details in all cases: glycan notation: IUPAC condensed, linker removed
# [1] = target: Fuc(a1-2)Gal(b1-3)GlcNAc6S
# Procedure, shortened: (§1)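 The binding signal is a Z-score computed within each array. Data were drawn from 3228 arrays in the Consortium for Functional Glycomics database, restricted to those with a known protein sequence. Scores were averaged over arrays of the same protein sequence at different concentrations or buffers, and over linkers, and negative values can be taken as non-binding.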
# [2] = target: Fuc(a1-2)Gal(b1-3)[Fuc(a1-4)]GlcNAc
# Procedure, shortened: as §1
# [3] = target: Fuc(a1-2)Gal(b1-3)[Fuc(a1-4)]GlcNAc(b1-2)Man(a1-3)[Fuc(a1-2)Gal(b1-3)[Fuc(a1-4)]GlcNAc(b1-2)Man(a1-6)]Man(b1-4)GlcNAc(b1-4)[Fuc(a1-6)]GlcNAc(b1-4)[Fuc(a1-6)]GlcNAc
# Procedure, shortened: as §1
# [4] = target: Fuc(a1-2)Gal(b1-3)[Fuc(a1-4)]GlcNAc(b1-3)[Fuc(a1-3)[Gal(b1-4)]GlcNAc(b1-6)]Gal(b1-4)Glc
# Procedure, shortened: as §1
# [5] = target: Fuc(a1-2)Gal(b1-4)GlcNAc6S
# Procedure, shortened: as §1
# [6] = target: Fuc(a1-2)[GalNAc(a1-3)]Gal(b1-3)GlcNAc(b1-2)Man(a1-3)[Fuc(a1-2)[GalNAc(a1-3)]Gal(b1-3)GlcNAc(b1-2)Man(a1-6)]Man(b1-4)GlcNAc(b1-4)[Fuc(a1-6)]GlcNAc
# Procedure, shortened: as §1
# [7] = target: Fuc(a1-3)[Gal(b1-4)]Glc6S
# Procedure, shortened: as §1
# [8] = target: Fuc(a1-3)[Gal(b1-4)]GlcNAc(b1-3)Gal(b1-4)[Fuc(a1-3)]GlcNAc(b1-3)Gal(b1-4)[Fuc(a1-3)]GlcNAc
# Procedure, shortened: as §1
# [9] = target: Fuc(a1-3)[GalNAc(b1-4)]GlcNAc
# Procedure, shortened: as §1
# [10] = target: Gal(a1-3)Gal(b1-4)GlcNAc(b1-6)GalNAc
# Procedure, shortened: as §1
# [11] = target: Gal(a1-4)Gal(b1-4)GlcNAc(b1-3)Gal(b1-4)Glc
# Procedure, shortened: as §1
# [12] = target: Gal(b1-3)GalNAc(b1-3)Gal(a1-4)Gal(b1-4)Glc
# Procedure, shortened: as §1
# [13] = target: Gal(b1-3)GlcNAc(b1-2)Man(a1-3)[GlcNAc(b1-4)][Gal(b1-3)GlcNAc(b1-2)Man(a1-6)]Man(b1-4)GlcNAc(b1-4)GlcNAc
# Procedure, shortened: as §1
# [14] = target: Gal(b1-3)GlcNAc(b1-3)Gal(b1-4)GlcNAc
# Procedure, shortened: as §1
# [15] = target: Gal(b1-3)GlcNAc(b1-3)Gal(b1-4)GlcNAc(b1-2)Man(a1-3)[Gal(b1-3)GlcNAc(b1-3)Gal(b1-4)GlcNAc(b1-2)Man(a1-6)]Man(b1-4)GlcNAc(b1-4)GlcNAc
# Procedure, shortened: as §1
# Gal(b1-3)GlcNAc6S = target: Gal(b1-3)GlcNAc6S
# Procedure, shortened: as §1
# [16] = target: Gal(b1-4)GlcNAc(b1-2)Man(a1-6)Man(b1-4)GlcNAc(b1-4)GlcNAc
# Procedure, shortened: as §1
# [17] = target: Gal(b1-4)GlcNAc(b1-2)Man(a1-6)[Man(a1-3)]Man(b1-4)GlcNAc(b1-4)GlcNAc
# Procedure, shortened: as §1
# [18] = target: Gal(b1-4)GlcNAc(b1-3)Gal(b1-4)GlcNAc(b1-2)[Gal(b1-4)GlcNAc(b1-3)Gal(b1-4)GlcNAc(b1-6)]Man(a1-6)[Gal(b1-4)GlcNAc(b1-3)Gal(b1-4)GlcNAc(b1-2)Man(a1-3)]Man(b1-4)GlcNAc(b1-4)[Fuc(a1-6)]GlcNAc
# Procedure, shortened: as §1
# [19] = target: Gal(b1-4)GlcNAc(b1-3)Gal(b1-4)GlcNAc(b1-3)Gal(b1-4)GlcNAc(b1-2)Man(a1-3)[Gal(b1-4)GlcNAc(b1-3)Gal(b1-4)GlcNAc(b1-3)Gal(b1-4)GlcNAc(b1-2)Man(a1-6)]Man(b1-4)GlcNAc(b1-4)GlcNAc
# Procedure, shortened: as §1
# [20] = target: Gal(b1-4)GlcNAc(b1-3)Gal(b1-4)GlcNAc(b1-3)Gal(b1-4)GlcNAc(b1-3)Gal(b1-4)GlcNAc(b1-2)Man(a1-3)[Gal(b1-4)GlcNAc(b1-3)Gal(b1-4)GlcNAc(b1-3)Gal(b1-4)GlcNAc(b1-3)Gal(b1-4)GlcNAc(b1-2)Man(a1-6)]Man(b1-4)GlcNAc(b1-4)[Fuc(a1-6)]GlcNAc
# Procedure, shortened: as §1
# [21] = target: Gal(b1-4)GlcNAc(b1-3)Gal(b1-4)GlcNAc(b1-3)Gal(b1-4)GlcNAc(b1-3)Gal(b1-4)GlcNAc(b1-2)[Gal(b1-4)GlcNAc(b1-3)Gal(b1-4)GlcNAc(b1-3)Gal(b1-4)GlcNAc(b1-3)Gal(b1-4)GlcNAc(b1-6)]Man(a1-6)[Gal(b1-4)GlcNAc(b1-3)Gal(b1-4)GlcNAc(b1-3)Gal(b1-4)GlcNAc(b1-3)Gal(b1-4)GlcNAc(b1-2)Man(a1-3)]Man(b1-4)GlcNAc(b1-4)[Fuc(a1-6)]GlcNAc
# Procedure, shortened: as §1
# [22] = target: Gal(b1-4)GlcNAc(b1-3)Gal(b1-4)GlcNAc(b1-3)Gal(b1-4)GlcNAc(b1-3)Gal(b1-4)GlcNAc(b1-3)Gal(b1-4)GlcNAc(b1-2)Man(a1-3)[Gal(b1-4)GlcNAc(b1-3)Gal(b1-4)GlcNAc(b1-3)Gal(b1-4)GlcNAc(b1-3)Gal(b1-4)GlcNAc(b1-3)Gal(b1-4)GlcNAc(b1-2)Man(a1-6)]Man(b1-4)GlcNAc(b1-4)GlcNAc
# Procedure, shortened: as §1
# Gal6S(b1-4)Glc = target: Gal6S(b1-4)Glc
# Procedure, shortened: as §1
# Gal6S(b1-4)GlcNAc = target: Gal6S(b1-4)GlcNAc
# Procedure, shortened: as §1
# GalNAc(a1-3)Gal = target: GalNAc(a1-3)Gal
# Procedure, shortened: as §1
# GalNAc(a1-3)GalNAc = target: GalNAc(a1-3)GalNAc
# Procedure, shortened: as §1
# [23] = target: GalNAc(b1-3)Gal(a1-4)Gal(b1-4)GlcNAc(b1-3)Gal(b1-4)Glc
# Procedure, shortened: as §1
# GalNAc(b1-6)GalNAc = target: GalNAc(b1-6)GalNAc
# Procedure, shortened: as §1
# [24] = target: GlcNAc(a1-4)Gal(b1-4)GlcNAc(b1-3)Gal(b1-4)GlcNAc
# Procedure, shortened: as §1
# [25] = target: GlcNAc(a1-4)Gal(b1-4)GlcNAc(b1-3)Gal(b1-4)[Fuc(a1-3)]GlcNAc(b1-3)Gal(b1-4)[Fuc(a1-3)]GlcNAc
# Procedure, shortened: as §1
# [26] = target: GlcNAc(b1-2)[GlcNAc(b1-4)]Man(a1-3)[GlcNAc(b1-4)][GlcNAc(b1-2)[GlcNAc(b1-6)]Man(a1-6)]Man(b1-4)GlcNAc(b1-4)GlcNAc
# Procedure, shortened: as §1
# [27] = target: GlcNAc(b1-3)Gal(b1-4)GlcNAc(b1-3)Gal(b1-4)GlcNAc(b1-2)Man(a1-3)[GlcNAc(b1-3)Gal(b1-4)GlcNAc(b1-3)Gal(b1-4)GlcNAc(b1-2)Man(a1-6)]Man(b1-4)GlcNAc(b1-4)[Fuc(a1-6)]GlcNAc
# Procedure, shortened: as §1
# [28] = target: Man(a1-3)[Man(a1-6)]Man(a1-6)[Man(a1-3)]Man
# Procedure, shortened: as §1
# [29] = target: Neu5Ac(a2-3)Gal(b1-3)GalNAc6S
# Procedure, shortened: as §1
# [30] = target: Neu5Ac(a2-3)Gal(b1-3)[Neu5Ac(a2-6)]GlcNAc(b1-3)[Fuc(a1-3)[Gal(b1-4)]GlcNAc(b1-6)]Gal(b1-4)Glc
# Procedure, shortened: as §1
# [31] = target: Neu5Ac(a2-3)Gal(b1-4)GlcNAc(b1-2)[Neu5Ac(a2-3)Gal(b1-4)GlcNAc(b1-4)]Man(a1-3)[GlcNAc(b1-4)][Neu5Ac(a2-3)Gal(b1-4)GlcNAc(b1-4)Man(a1-6)]Man(b1-4)GlcNAc(b1-4)GlcNAc
# Procedure, shortened: as §1
# [32] = target: Neu5Ac(a2-3)Gal(b1-4)[Fuc(a1-3)]GlcNAc(b1-2)Man
# Procedure, shortened: as §1
# [33] = target: Neu5Ac(a2-6)Gal(b1-4)GlcNAc(b1-2)Man(a1-3)[Man(a1-6)]Man(b1-4)GlcNAc(b1-4)GlcNAc
# Procedure, shortened: as §1
# [34] = target: Neu5Ac(a2-6)Gal(b1-4)GlcNAc(b1-2)[Neu5Ac(a2-6)Gal(b1-4)GlcNAc(b1-4)]Man(a1-3)[GlcNAc(b1-4)][Neu5Ac(a2-6)Gal(b1-4)GlcNAc(b1-4)Man(a1-6)]Man(b1-4)GlcNAc(b1-4)GlcNAc
# Procedure, shortened: as §1
# [35] = target: Neu5Ac(a2-6)Gal(b1-4)GlcNAc(b1-6)[Gal(b1-3)]GalNAc
# Procedure, shortened: as §1
# [36] = target: Neu5Ac(a2-6)GalNAc(b1-4)GlcNAc
# Procedure, shortened: as §1
# [37] = target: Neu5Ac(a2-8)Neu5Ac(a2-8)Neu5Ac(a2-3)Gal(b1-4)Glc
# Procedure, shortened: as §1
# Neu5Gc(a2-6)GalNAc = target: Neu5Gc(a2-6)GalNAc
# Procedure, shortened: as §1
binder,measurement,setting,value
"OS9-MRH (Homo sapiens), Q13438 (protein) IPELLSPMRDAPCLLKTKDWWTYEFCYGRHIQQYHMEDSEIKGEVLYLGYYQSAFDWDDETAKASKQHRLKRYHSQTYGNGSKCDLNGRPREAEVRFLCDEGAGISGDYIDRVDEPLSCSYVLTIRTPRLCPHPLLRPPPSAAPQAI",glycan array binding signal (z-score),[1],3.15
same,glycan array binding signal (z-score),[2],-1.22
same,glycan array binding signal (z-score),[3],0.415
same,glycan array binding signal (z-score),[4],0.3
same,glycan array binding signal (z-score),[5],2.76
same,glycan array binding signal (z-score),[6],0.172
same,glycan array binding signal (z-score),[7],-1.74
same,glycan array binding signal (z-score),[8],2.81
same,glycan array binding signal (z-score),[9],-0.024
same,glycan array binding signal (z-score),[10],0.493
same,glycan array binding signal (z-score),[11],-0.569
same,glycan array binding signal (z-score),[12],2.47
same,glycan array binding signal (z-score),[13],2.02
same,glycan array binding signal (z-score),[14],-0.137
same,glycan array binding signal (z-score),[15],2.4
same,glycan array binding signal (z-score),Gal(b1-3)GlcNAc6S,-0.326
same,glycan array binding signal (z-score),[16],2.22
same,glycan array binding signal (z-score),[17],1.24
same,glycan array binding signal (z-score),[18],2.17
same,glycan array binding signal (z-score),[19],0.47
same,glycan array binding signal (z-score),[20],-0.755
same,glycan array binding signal (z-score),[21],1.51
same,glycan array binding signal (z-score),[22],2.42
same,glycan array binding signal (z-score),Gal6S(b1-4)Glc,-0.643
same,glycan array binding signal (z-score),Gal6S(b1-4)GlcNAc,-0.312
same,glycan array binding signal (z-score),GalNAc(a1-3)Gal,2.81
same,glycan array binding signal (z-score),GalNAc(a1-3)GalNAc,3.57
same,glycan array binding signal (z-score),[23],-1.33
same,glycan array binding signal (z-score),GalNAc(b1-6)GalNAc,1.14
same,glycan array binding signal (z-score),[24],-0.159
same,glycan array binding signal (z-score),[25],1.12
same,glycan array binding signal (z-score),[26],-1.46
same,glycan array binding signal (z-score),[27],0.656
same,glycan array binding signal (z-score),[28],0.835
same,glycan array binding signal (z-score),[29],0.458
same,glycan array binding signal (z-score),[30],-0.321
same,glycan array binding signal (z-score),[31],0.322
same,glycan array binding signal (z-score),[32],-0.503
same,glycan array binding signal (z-score),[33],-0.807
same,glycan array binding signal (z-score),[34],-0.99
same,glycan array binding signal (z-score),[35],-0.081
same,glycan array binding signal (z-score),[36],5.26
same,glycan array binding signal (z-score),[37],0.1
same,glycan array binding signal (z-score),Neu5Gc(a2-6)GalNAc,1.14
